# Screens deposited in PubChem by National Center for Advancing Translational Sciences (NCATS).
# TrxR1 inh = qHTS Assay for Inhibitors of Mammalian Selenoprotein Thioredoxin Reductase 1 (TrxR1): qHTS | recombinant rTrxR1, NADPH fluorescence consumption, selenite substrate | 1% of 390,000 active | Thioredoxin reductase 1, cytoplasmic (Rattus norvegicus), O89049 | Potency, µM (highest dose often 114 µM), for inactives: top-dose activity change, negative = inhibition, most hits filed as inhibitors; further: nearly all actives have a fitted effect of over 65% in size
#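 Rat TrxR1 (90 nM in the dispensed reagent) was pre-reduced with 400 uM NADPH for 5 min at room temperature, then incubated with compound for 15 min. After 400 uM selenite was added, NADPH fluorescence (Ex 340/Em 450 nm) was followed for 8 min.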
# KAT2A inh = qHTS Assay for Inhibitors of GCN5L2; GCN5L2 HAT assay, ThioGlo1 CoA-SH fluorescence; Potency, µM (doses to about 58.9 µM), inactives show at the top dose activity change, negative = inhibition, usual class: inhibitors; 0.21% of 390,000 active; AID 504327, 2011
#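 Free CoA generated was detected with ThioGlo1 (50uM) fluorescence at Ex340nm/Em540nm, read immediately and after 20 min at room temperature. Enzyme, 20 nM in HEPES pH 7.5 buffer, saw compounds 15 min before adding 75uM H3(1-25) peptide and 70uM acetyl-CoA.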
# GLS inh = qHTS for Inhibitors of Glutaminase (GLS). Glutaminase kidney isoform, mitochondrial (Homo sapiens), O94925. GLS enzymatic activity, qHTS titration. Potency, µM (series often up to 45.5 µM), inactives show at the highest dose activity change, negative = inhibition, usual class: inhibitors. 0.21% of 410,000 active. AID 624170, 2012
# Target sequence (O94925 whole entry, looked up, canonical isoform): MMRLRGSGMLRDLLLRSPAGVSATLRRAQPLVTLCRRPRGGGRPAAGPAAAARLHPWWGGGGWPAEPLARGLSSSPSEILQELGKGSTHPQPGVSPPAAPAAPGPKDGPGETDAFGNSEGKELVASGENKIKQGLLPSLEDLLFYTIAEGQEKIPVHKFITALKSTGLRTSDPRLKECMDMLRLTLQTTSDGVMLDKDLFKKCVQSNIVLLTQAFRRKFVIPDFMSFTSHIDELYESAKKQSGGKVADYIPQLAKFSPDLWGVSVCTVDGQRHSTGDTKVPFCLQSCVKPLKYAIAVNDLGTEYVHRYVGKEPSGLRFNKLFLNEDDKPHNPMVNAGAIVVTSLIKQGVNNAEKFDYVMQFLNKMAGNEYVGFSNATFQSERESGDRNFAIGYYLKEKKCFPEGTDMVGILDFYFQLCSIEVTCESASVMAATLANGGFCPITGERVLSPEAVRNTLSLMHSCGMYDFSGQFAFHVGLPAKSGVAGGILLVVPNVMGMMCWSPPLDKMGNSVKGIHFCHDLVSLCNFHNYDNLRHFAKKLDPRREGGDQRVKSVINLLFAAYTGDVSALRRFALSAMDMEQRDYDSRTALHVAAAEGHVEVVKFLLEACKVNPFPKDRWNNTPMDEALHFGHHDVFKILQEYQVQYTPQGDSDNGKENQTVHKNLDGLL
#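 Human kidney-isoform GLS in 45 mM KH2PO4 pH 8.2, 0.02% Tween-20, with compound, started with 1mM L-Glutamine (added stock). Glutamate oxidase/HRP/Amplex red coupled fluorescence read at start and after 30 min at RT.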
# VDR inhibitor = Inhibitors of the vitamin D receptor (VDR): qHTS; Potency, µM, for the others: max response, negative = inhibition, hits mostly inhibitors; VDR-SRC2-3 peptide fluorescence polarization, 2 h; 0.93% of 400,000 active; AID 504847, 2011
#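 Reagent solutions, kept cold and dark, are dispensed first; compounds are then pinned in at 23 nl, plates briefly spun, and incubated 2 h at ambient temperature. Inhibition of VDR–SRC2-3 peptide binding is read by fluorescence polarization.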
# Sfp PPTase inh = qHTS Assay for Inhibitors of Bacillus subtilis Sfp phosphopantetheinyl transferase (PPTase); Biochemical Sfp PPTase activity, qHTS; Potency, µM, inactives show largest response in the series, negative = inhibition, hits mostly inhibitors; 3.5% of 310,000 active;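 further: the enzyme is Sfp with the accession as filed and its product quenches rhodamine fluorescence; 0% = enzyme reaction without inhibitor and -100% = no enzyme wells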
#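 Step 1, compound plus 15 nM Sfp-PPTase, 15 min, room temperature. Step 2, add rhodamine-CoA (5 uM) and BHQ-2-YbbR (12.5 uM). Step 3, read 525/598 nm fluorescence at 0 and 30 min.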
# TrxR1 substrate = qHTS Assay for Substrates of Mammalian Selenoprotein Thioredoxin Reductase 1 (TrxR1): qHTS | Thioredoxin reductase 1, cytoplasmic (Rattus norvegicus), O89049 | purified TrxR1 substrate turnover, NADPH consumption readout | Potency, µM (series often up to 114 µM), inactives show at the top dose activity change, negative = substrate turnover | 0.01% of 390,000 active | AID 588456, 2011; further: nearly all actives have a fitted effect of over 50% in size
#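 Rat TrxR1, dispensed at 90 nM, was prereduced with 400 uM NADPH (final) for 5 min at ~22 deg C, then incubated with compound 15 min before 400 uM selenite. A first-read NADPH fluorescence drop versus no-compound background flagged substrates.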
# Starred values were filed as active, the others as inactive; ? = inconclusive; · = not tested or not shown; ! = a repeat was not active; [ ] = remark or other dose. A selection: hits, their analogues and other compounds. The true share with any hit is near 3.8%. The call rests on the fitted dose curve; in most records, active means well fitted curve in the direction sought with a large enough effect; inconclusive means small, poorly fitted or top-dose-only effect, or another doubt; inactive means no such curve, though single readings can be large; an effect the other way counts as inactive or inconclusive. Unless noted, on the % scale 0 is the no-effect control and ±100 the full control effect; potency means the concentration at half of the fitted maximal effect.
SMILES,TrxR1 inh,KAT2A inh,GLS inh,VDR inhibitor,Sfp PPTase inh,TrxR1 substrate
Cc1c(NC(=O)CSC2=C(C#N)C(c3ccccc3F)CC(=O)N2)c(=O)n(-c2ccccc2)n1C (stereo not drawn),-5.4%,-3.9%,-7.0%,-2.7%,13.5%,-7.9%
CCN1C(=O)CS/C1=N\S(=O)(=O)c1ccc(Cl)cc1,10.2%[57.1 µM],-6.0%,-6.7%,-5.5%,1.6%,0.2%[57.1 µM]
Cc1nc2ccccc2c(=O)n1NC(=O)Nc1ccccc1,10.5%,-2.9%,0.0%,-3.9%,8.0%,8.5%
CCOC(=S)N/C(=N\S(C)(=O)=O)c1ccccc1,21.0%,-14.9%,13.1%,-24.4%,20µM*,-1.9%
CC(c1ccccc1)N1C(=O)/C(=C/c2ccncc2)SC1=S (stereo not drawn),-6.9%,-3.8%,-5.9%,44.7µM*,-29.8%,-5.3%
CCCCCCCCCCCCCCCC[n+]1ccc(/C=N/O)cc1,?,-2.3%,-13.9%,5.4%,31.6µM*,-6.6%
Cc1cc(C)c(C)c(OCCCOc2cccc3cccnc23)c1,-4.9%,-9.3%,-1.2%,-5.2%,70.8µM*,-3.0%
COCC(=O)/C=C1\Sc2ccccc2N1C,-5.3%,-6.9%,1.8%,-3.5%,-19.7%,-5.9%
Cc1cc(C)cc(NC(=O)CSc2ccc(-c3ccccn3)nn2)c1,3.4%,-1.1%,-10.8%,14.4%,-3.3%,0.3%
COC(=O)[C@@H](N)CS,104.4%,?,0.8%,20µM*!,11.2µM*,-1.2%
COc1ccc(-c2nc3ccc(C4=C(C)CC(=O)NN4)cc3[nH]2)cc1,·,·,31.6µM*,-8.0%,·,·
COc1ccc(CN(CC2CCC(C(=O)O)CC2)C(=S)Nc2cc(Cl)ccc2OC)cc1 (stereo not drawn),22.9%,-8.1%,4.1%,-6.5%,39.8µM*,1.6%
CC(CCC(=O)O)C1CCC2C3CC[C@H]4CC(O)CC[C@@]4(C)C3C=C[C@]12C (stereo partly drawn),·,-25.8%,·,28.2µM*,-18.8%,·
O=C(O)/C(=C\c1ccco1)NC(=O)c1ccccc1,-25.9%,-1.3%,-5.6%,-8.2%,-26.8%,-15.5%
COc1ccc(NC(=O)Nc2ccc(N3CCOCC3)c3nonc23)c(OC)c1,15.1%,-14.7%,-0.6%,-17.4%,?,2.5%
Oc1ccc(C=NN=C2c3ccccc3-c3ccccc32)c(O)c1,4.4%[11.4 µM],·,9.1%,9.2%,·,-8.3%[57.1 µM]
O=C(CCl)Nc1cc(S(=O)(=O)N2CCOCC2)ccc1N1CCOCC1,7.3%[57.1 µM],2.4%,3.1%,-3.4%,15.9%,7.8%
O=C(C1CCN(C2CC(=O)N(c3cccc(Cl)c3)C2=O)CC1)N1CCCC1 (stereo not drawn),8.2%[57.1 µM],-4.9%,5.3%,-11.2%,-5.9%,5.7%[57.1 µM]
O=C1CC(C(=O)N2CCN(c3ccccc3)CC2)CN1Cc1ccccc1 (stereo not drawn),-19.3%,-0.8%,8.1%,11.2%,·,-7.9%
O=C(Sc1nnnn1C1CCCCC1)c1cccs1,·,-6.3%,·,·,35.5µM*,·
COC(=O)c1ccc(N/C(=N/S(=O)(=O)c2ccccc2)c2ccccc2)cc1,2.4%,-8.9%,-5.0%,-14.6%,17.3%,-9.2%
CCc1c(C)sc(NC(=O)C2CCCO2)c1C#N (stereo not drawn),11.2%,-5.8%,32.0%,?,22.4µM*,0.5%
NS(=O)(=O)c1ccc(CCNC(=S)NC2CCCC2)cc1,-8.6%,-4.0%,2.7%,-2.4%,10.0%,-3.7%
Cc1cc(/C=N/Nc2nc(N)ncc2[N+](=O)[O-])c(C)n1-c1ccccc1F,·,?,·,·,50.1µM*,·
Cc1cc(C)cc(OCC(=O)Nc2nonc2-c2ccc(Br)cc2)c1,7.0%,-6.0%,-2.4%,14.3%,·,-7.8%
